Assay results published in PubChem BioAssay AID2314 (National Center for Advancing Translational Sciences (NCATS), 2010).
Where “and” joins values, the source holds several entries; their conditions need not be identical. Identical values can stand only once. Screen size: about 300,000 compounds; about 37,000 (12%) were called active. No stated cut-off is given here; in the data, active means max response mostly above about 13% (no sharp cut-off); inactive means mostly below about 14%. For the sample, actives were picked, then their nearest neighbours and some compounds at random.

experiment: Cycloheximide Counterscreen for Small Molecule Inhibitors of Shiga Toxin; settings: cell reporter, cycloheximide protein synthesis inhibition counterscreen; hits give high values; further: read at 38.3 µM for the half of the compounds with a filed dose; 0% is about no effect

SMILES | max response
CCOc1ccccc1-c1nc(CN2CCC(C(=O)N3CCOCC3)CC2)c(C)o1 | 5.66% (inactive)
NC(=O)Cc1ccc2sc(-c3ccccc3)nc2c1 | 75.6% (active)
CC(C)N1CCC(=NNc2ccc([N+](=O)[O-])cc2S(=O)(=O)N2CCOCC2)CC1 | -2.55% (inactive)
C=CCn1c(SCn2nnc3ccccc3c2=O)nnc1-c1ccc(Cl)cc1 | 8.6% (inactive)
Cc1c(S(=O)(=O)N2CC(C)CC(C)C2)c(=O)n(C)c(=O)n1C (stereo not drawn) | -2.35% (inactive)
CC(=O)c1ccc(S(=O)(=O)N2CCC3(CC2)OCCO3)cc1 | -6.29% (inactive)
Cc1cc2oc(=O)cc(CN3CCN(Cc4ccccc4)CC3)c2cc1C | 1.14% (inactive)
Oc1c(Br)cccc1/C=N/Nc1c(F)c(F)c(F)c(F)c1F | 6.05% (inactive)
COc1cc(C(C(=O)NC2CCCC2)N(C(=O)c2ccco2)c2ccccc2C(C)=O)cc(OC)c1OC (stereo not drawn) | 3.6% (inactive)
CCOc1ccc(S(=O)(=O)N2CCC(c3ccccc3)CC2)cc1C(=O)O | -3.04% (inactive)
O=C(Oc1cccc(C(=S)N2CCOCC2)c1)c1cccc(Cl)c1 | -0.347% (inactive)
O=C(NCCCn1ccnc1)Nc1ccc(Cl)cc1Cl | -6.88% (inactive)
COc1cccc(NC(=O)C2CCCN(c3ncnc4c3nc3n4CCCCC3)C2)c1 (stereo not drawn) | 9.28% (inactive)
O=C(Oc1ccc([N+](=O)[O-])cc1)c1ccc2ccccc2n1 | 33.2% (active)
Cn1nccc1NS(=O)(=O)c1ccc(F)cc1 | 162% (active)
O=C1COc2ccc(C(=O)COC(=O)C3CC(O)CN3S(=O)(=O)c3ccc(Cl)cc3)cc2N1 (stereo not drawn) | -1.44% (inactive)
CCOc1ccccc1NC(=O)C1CCCN(S(=O)(=O)c2ccccc2)C1 (stereo not drawn) | -1.93% (inactive)
COc1ccc(-n2cnc3cc(C(=O)NC4CCCC4)ccc32)cc1 | -1.06% (inactive)
C/C(N)=C(/C#N)C(=O)COC(=O)c1cc(-c2cccc(Br)c2)nc2ccccc12 | 0.776% (inactive)
CCCn1nc(C(=O)Nc2ccc3nc(C)sc3c2)c2ccccc2c1=O | 2.94% (inactive)
COc1ccc(SC[C@H](Cc2ccccc2)N2CCN(CCc3ccccc3)CCC2=O)cc1 | -4.06% (inactive)
CCc1ccc(NC(=O)N2CCN(c3ccccc3)CC2)cc1 | 12% (inactive)
CCCC(=O)Nc1ccc2c(c1)nc1n2CCSC1 | 24.1% (active)
CCc1cc(=O)oc2c(C)c(OCC(=O)NCCN3CCOCC3)ccc12 | 1.6% (inactive)
O=C(CN1CCCC1)Nc1sc2c(c1C(=O)Nc1ccccc1)CCCC2 | 0.772% (inactive)

SMILES | max response
COc1ccc2c3c1O[C@H]1C[C@@H](O)C=C[C@@]31CCN(C)C2 | -0.885% (inactive) and -4.86% (inactive)
COc1ccc(C(=O)Oc2cc(/C=N/NS(=O)(=O)c3ccc(C)cc3)ccc2OC)cc1 | 1.6% (inactive)
O=C(Nc1ccc([N+](=O)[O-])cc1)C1(c2ccccc2)CCOCC1 | -3.32% (inactive)
O=C(c1ccc[nH]c1=S)N1CCN(S(=O)(=O)c2ccc(Br)cc2Cl)CC1 | -2.01% (inactive)
CC(C)(C)NC(=O)CN(Cc1cccs1)C(=O)CNS(=O)(=O)c1ccccc1 | 15.6% (active)
COc1ccc(C(=O)NC2CC(C)(C)NC(C)(C)C2)cc1OC | -1.7% (inactive)
O=C(O)Cc1sc(-c2ccccc2)nc1-c1cccs1 | 16.4% (inactive)
O=C1CSC(=S)N1c1ccc(O)cc1 | 0.99% (inactive)
Cc1cccc(NC(=O)C(C)SCc2ccccc2)c1 (stereo not drawn) | 21.6% (active)
O=C1/C(=C/c2ccc3c(c2)OCO3)Oc2cc(OCC(=O)N3CC(O)C[C@H]3C(=O)O)ccc21 (stereo partly drawn) | 0.739% (inactive)
O=C(Nc1ncc2c(n1)CC(c1ccco1)CC2=O)c1ccc(Cl)cc1 (stereo not drawn) | -2.44% (inactive)
Cc1cccc(C(=O)N2CCN(S(=O)(=O)N3CCCCC3)CC2)c1 | -2.15% (inactive)
Cc1ccc2sc(N(CCN(C)C)C(=O)/C=C/c3cccs3)nc2c1C | -8.25% (inactive)
COc1ccc(Cn2c(=S)[nH]c3cc(C(=O)NCCCN4CCOCC4)ccc3c2=O)cc1 | -1.29% (inactive)
Cc1c(NC(=O)c2c([N+](=O)[O-])cnn2C)c(=O)n(-c2ccccc2)n1C | -6.14% (inactive)
O=C(NCc1ccccc1)c1ccc(S(=O)(=O)Nc2cccc(C(F)(F)F)c2)cc1 | 2.15% (inactive)
O=[N+]([O-])c1ccc2nc(-c3ccccn3)[nH]c2c1 | 51% (active)
O=C1N/C(=C/c2cccn2-c2ccccc2)C(=O)N1c1cccc(Cl)c1 | 34.8% (active)
CN(C(=O)c1cccc([N+](=O)[O-])c1)c1ccccc1C(=O)NCc1ccccc1 | -2.25% (inactive)
CCOc1ccc(C(=O)NCCCN2CCCC2=O)cc1 | 16.9% (active)
COc1ccccc1OCCOc1ccc(/C=C2\C(=N)N3N=C(C)SC3=NC2=O)cc1 | -1.22% (inactive)
CN1CCN(c2ccccc2NC(=O)COc2ccc(C3CCCCC3)cc2)CC1 | -1.31% (inactive)
OCCNc1nc2ccccc2n1-c1ncnc2sc3c(c12)CCC3 | -6.62% (inactive)
COc1ccc(CC(=O)Nc2ccc3c(c2)CCC3)cc1S(=O)(=O)N1CCOCC1 | 1.02% (inactive)
Nc1nnnn1/N=C/c1cccc(Br)c1 | -1.37% (inactive)

SMILES | max response
NC(=O)c1cc(-c2cccnc2)nc2ccc(Br)cc12 | 0.502% (inactive)
Cc1[nH]c2ccccc2c1/C=N/NC(=O)CNC(=O)c1ccc2c(c1)OCO2 | -0.0106% (inactive)
O=C(c1cccc([N+](=O)[O-])c1)N1CCN(Cc2ccccc2)CC1 | -6.89% (inactive)
S=C(NCc1ccc2c(c1)OCO2)NCc1ccco1 | 28.4% (active)
COc1ccccc1CNC(=O)C1CCN(C(=O)[C@@H]2Cc3ccccc3CN2)CC1 | 2.06% (inactive)
CC(C)C[C@H](NC(=O)N1CCn2c1nc1ccccc12)C(=O)NC1CC1 | -12.6% (inactive)
O=C(CSc1nnnn1-c1ccc(O)cc1)c1ccc(F)cc1 | 23.5% (active)
C=CCNC(=O)c1ccccc1NC(=O)c1ccc(Cl)c(S(=O)(=O)Nc2cccc(C)c2C)c1 | 1.27% (inactive)
CCc1[nH]nc(C(=O)N2CCCC(CO)(Cc3ccc(F)cc3F)C2)c1C (stereo not drawn) | -3.79% (inactive)
CCOC(=O)C1(CC2CCCCO2)CCN(Cc2nc(-c3cccs3)oc2C)CC1 (stereo not drawn) | -1.4% (inactive)
CN(CC(=O)Nc1cccc(F)c1)CC(=O)Nc1cccc([N+](=O)[O-])c1 | 13.6% (inactive)
CSc1ccc(S(=O)(=O)N2CCC(C(=O)NCc3ccncc3)CC2)cc1 | -2.48% (inactive)
Cn1c(N)c(C(=O)COC(=O)C23CC4CC(CC(C4)C2)C3)c(=O)n(C)c1=O | -2.04% (inactive)
Cc1ccc2cccc(S(=O)(=O)N3CCN(c4ccccc4F)CC3)c2n1 | -1.96% (inactive)
C=CCc1ccccc1OCC(=O)N/N=C/c1ccccc1OCC | 9.76% (inactive)
COC(=O)c1cc(NC(=O)c2cc(C(C)(C)C)nn2Cc2cccc(C)c2)ccc1N1CCOCC1 | -3.1% (inactive)
Cc1nnc(NCCO)c2ccccc12 | 4.14% (inactive)
O=[N+]([O-])c1ccc2oc(-c3cccc(O)c3)nc2c1 | 46.9% (active)
Cc1ccc(OCC(=O)Nc2ccc3oc(=O)ccc3c2)cc1C | -4.02% (inactive)
Cc1cccc(NC(=O)Cn2c(=O)n(Cc3ccccc3)c(=O)c3c(C)c(C)sc32)c1 | -2.17% (inactive)
Cc1ccccc1Nc1nc(N)nc(CSc2ccccc2)n1 | 67% (active)
Cc1ccc(S(=O)(=O)N(NC2=NS(=O)(=O)c3ccccc32)C(=O)c2ccccc2)cc1 | -4.47% (inactive)
CCOC(=O)C1=C(c2ccccc2)NC(=O)NC1c1cc(OC)c(OC)cc1OC (stereo not drawn) | 1.07% (inactive)
Cc1ccc(C(=O)Cn2cc([N+](=O)[O-])nc2C)cc1 | -1.83% (inactive)
CSc1nccc(NC(=O)c2ccc(C(C)(C)C)cc2)n1 | 38.6% (active)

SMILES | max response
CCOC(=O)C1CCCN(C(=O)c2cncc(Br)c2)C1 (stereo not drawn) | -3.79% (inactive)
O=C(NC(=S)Nc1ccc(Cl)c(C(=O)O)c1)c1cncc(Br)c1 | 1.31% (inactive)
Cc1ccc(NC(=O)CCC(=O)c2ccc(Br)cc2)cc1 | -1.06% (inactive)
COC(=O)c1ccccc1N=Nc1c(C)[nH][nH]c1=O | -1.54% (inactive)
CCCCSc1nc2ccccc2[nH]1 | 30.4% (active)
CN(C(=O)CSc1nnc(-c2c[nH]c3ccccc23)o1)C1CCS(=O)(=O)C1 (stereo not drawn) | 1.22% (inactive)
COC(=O)C1=C(C)N(c2ccc(C)cc2)/C(=C/c2ccc(O)cc2)C1=O | -3.37% (inactive)
Nc1nonc1-n1nnc(C(=O)N/N=C/c2c[nH]c3ccccc23)c1-c1ccccc1 | 6.03% (inactive)
COc1ccc(S(=O)(=O)NC(C)C(=O)Nc2cccc([N+](=O)[O-])c2)cc1 (stereo not drawn) | 5.76% (inactive)
CCc1cc(C(=O)OC)c(NC(=O)CC2Sc3ccc(C(F)(F)F)cc3NC2=O)s1 (stereo not drawn) | 0.357% (inactive)
O=C(C1CCN(S(=O)(=O)Cc2ccccc2)CC1)N1CCCc2ccccc21 | 11.2% (inactive)
O=C(CSc1ccccc1)Nc1nnc(/C=C/c2ccccc2)s1 | 0.905% (inactive)
CCOC(=O)c1cccc(NS(=O)(=O)c2c(C(=O)N3CCCCCC3)c(C)n(C)c2C)c1 | 1.94% (inactive)
CC1C(=O)N(Cc2ccccc2)c2ccccc2N1C(=O)c1ccccc1 (stereo not drawn) | 5.44% (inactive)
Cc1ccc(N=Nc2c(C)[nH]n(-c3ccccc3)c2=O)cc1 | 7.15% (inactive)
CCOC(=O)c1ccc(CS(=O)c2ccc(Cl)cc2)o1 (stereo not drawn) | 25.3% (active)
Cc1ccc(N/C=C/C(=O)c2ccccc2)cc1C | 45.6% (active)
O=C(N/N=C/c1cc(Cl)cc([N+](=O)[O-])c1O)C(O)(c1ccccc1)c1ccccc1 | -1.36% (inactive)
O=C(O)CCn1cc(/C=C/C(=O)c2ccc(Cl)cc2)c(-c2cccc(Br)c2)n1 | 0.455% (inactive)
CC12CN3CCN(CC(C3)/C1=N\NC(=O)c1ccccc1N)C2 | 42.9% (active)
Cc1cc(C)n(CC(O)CN(c2ccccc2)S(=O)(=O)c2ccc3ccccc3c2)n1 (stereo not drawn) | -3.48% (inactive)
COC(=O)c1ccc(CNC(=O)C2CCC(=O)N(Cc3cccc(F)c3)C2)cc1 (stereo not drawn) | 0.912% (inactive)
Cc1sc2ncnc(Sc3nc4ccccc4s3)c2c1C | -3.1% (inactive)
